Where “and” joins values, the source holds several entries; their conditions need not be identical. Identical values can stand only once. Values without a mark were called inactive. Results filed as inconclusive are left out. Entries that show only a call come without a potency. Calls of active or inactive are those of the source. Calls follow the shape of the dose curve; as a rule, active = well fitted curve in the direction sought with a large enough effect; inconclusive = small, poorly fitted or top-dose-only effect, or another doubt; inactive = no such curve, though single readings can be large; an effect the other way counts as inactive or inconclusive.
Key:
[1] = qHTS for compounds that reverse cellular toxicity of Amyloid beta (A-beta) peptide in yeast: LOPAC Validation Assay (AID 720559); details: Potency: rescue of growth toxicity
Outline: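 Here, A-beta-toxic yeast grow with test compounds at 30 C for 48 hr before optical density at 600 nm is recorded; data are normalized against DMSO and the FeCl3-clioquinol control.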

[2] = qHTS for Activators of Parkin Expression: LOPAC Validation Assay (NLuc Reporter) (AID 720572)
Outline: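 Neuronal line stably carrying a FLuc/NLuc coincidence reporter under the Parkin promoter, seeded 24 h, then dosed in 7-point series for 24 h at 37 C. NLuc luminescence read after FLuc; normalized to DMSO and positive control (100%).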

[3] = qHTS for Activators of Parkin Expression: LOPAC Validation Assay (FLuc Reporter) (AID 720573)
Outline: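 Readout is FLuc luminescence from neuronal reporter cells (Parkin promoter, FLuc plus NLuc) after 24 h compound exposure in dose response. Values normalized to neutral DMSO and positive-control compounds.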

[4] = molecular target: T1, Hexokinase-4 (Homo sapiens) + Glucokinase regulatory protein (Homo sapiens) (UniProt P35557+Q14397); experiment: qHTS assay for inhibitors of recombinant human GCK-GKRP interaction: Diaphorase-coupled assay (AID 743205)
Outline: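 Signal derives from resorufin generated by diaphorase, linked to GCK turnover of glucose (5 mM) and ATP (0.4 mM). Enzyme complex was added after a 20-minute compound preincubation and monitored for 30 minutes.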

[5] = molecular target: T1, Hexokinase-4 (Homo sapiens) + Glucokinase regulatory protein (Homo sapiens); experiment: qHTS assay for inhibitors of recombinant human GCK-GKRP interaction: ADP-Glo assay (AID 743206)
Outline: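 GST-GCK and FLAG-GKRP (15 nM each in the dispensed mix, with 2 uM S6P) react with 0.4 mM ATP and 5 mM glucose (final) in Hepes pH 7.6 for 60 min at room temperature. ADP is measured by ADP-Glo luminescence.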

[6] = molecular target: T1, Hexokinase-4 (Homo sapiens) + Glucokinase regulatory protein (Homo sapiens); experiment: qHTS assay for inhibitors of recombinant human GCK-GKRP interaction: HTRF assay (AID 743207)
Outline: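 Titration screening format: recombinant GST-GCK and FLAG-GKRP at 5 nM, S6P at 2 uM, labelled anti-tag antibodies, 60 min at RT, dual-wavelength HTRF readout.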

[7] = qHTS Assay for Identifying Gametocytocidal Compounds (AID 743244); also: potency is read from the fitted curve at half-maximal effect;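 as to max response: actives lower the fluorescent signal which means gametocytes are killed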; details: P. falciparum 3D7 stage III-V gametocytes, alamarBlue, 72 h; max response: hits give low values
Outline: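 Stage III-V P. falciparum 3D7 gametocytes, 20,000 per well, were exposed to compounds for 72 h at 37C, 5% CO2. AlamarBlue was then added for 24 h and viability was read as fluorescence at Ex 525/Em 598 nm.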

T1 sequence (P35557 whole entry, looked up): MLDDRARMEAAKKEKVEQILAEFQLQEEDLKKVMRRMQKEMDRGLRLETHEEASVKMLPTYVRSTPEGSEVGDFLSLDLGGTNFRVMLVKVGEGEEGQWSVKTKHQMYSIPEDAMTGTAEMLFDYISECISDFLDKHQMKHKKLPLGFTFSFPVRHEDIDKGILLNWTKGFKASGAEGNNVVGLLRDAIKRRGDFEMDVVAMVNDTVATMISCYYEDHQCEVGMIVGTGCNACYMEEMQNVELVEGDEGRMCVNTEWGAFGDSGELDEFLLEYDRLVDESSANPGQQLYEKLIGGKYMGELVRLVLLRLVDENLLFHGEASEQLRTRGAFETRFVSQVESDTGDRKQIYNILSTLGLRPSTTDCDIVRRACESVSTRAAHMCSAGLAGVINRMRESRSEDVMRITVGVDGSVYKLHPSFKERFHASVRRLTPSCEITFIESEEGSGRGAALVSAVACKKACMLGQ
T1 sequence (Q14397 whole entry, looked up): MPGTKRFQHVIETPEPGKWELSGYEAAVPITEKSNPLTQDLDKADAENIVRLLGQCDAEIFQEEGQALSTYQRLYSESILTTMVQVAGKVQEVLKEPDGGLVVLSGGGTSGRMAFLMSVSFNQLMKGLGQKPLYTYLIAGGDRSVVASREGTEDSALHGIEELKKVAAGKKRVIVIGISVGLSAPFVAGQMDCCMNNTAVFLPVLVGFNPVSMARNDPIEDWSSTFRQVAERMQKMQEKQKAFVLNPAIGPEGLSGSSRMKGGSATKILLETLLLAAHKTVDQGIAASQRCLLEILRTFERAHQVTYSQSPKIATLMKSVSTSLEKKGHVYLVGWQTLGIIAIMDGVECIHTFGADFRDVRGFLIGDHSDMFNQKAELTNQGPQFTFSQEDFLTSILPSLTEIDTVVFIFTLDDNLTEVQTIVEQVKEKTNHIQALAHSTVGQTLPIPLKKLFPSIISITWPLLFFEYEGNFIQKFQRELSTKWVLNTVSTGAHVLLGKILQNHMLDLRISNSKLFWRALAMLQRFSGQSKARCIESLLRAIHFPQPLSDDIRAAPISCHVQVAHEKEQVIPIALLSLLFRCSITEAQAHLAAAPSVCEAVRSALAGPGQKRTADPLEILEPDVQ

SMILES | Potency [1] | Potency [2] | Potency [3] | outcome [4] | Potency [5] | Potency [6] | max response [7] | Potency [7]
CCCCCCCCCCCCCCCC(=O)NCC(COP(=O)([O-])OCC[N+](C)(C)C)OCC (stereo unspecified) | inactive | inactive | inactive | inactive | inactive | inactive | 1.33% | –
O=C(c1cc(O)c(O)c([N+](=O)[O-])c1)c1ccccc1F | inactive | inactive | inactive | inactive | inactive | inactive | 18.1% | –
O=C(O)CC1CCCc2ccccc2C1O (stereo unspecified) | inactive | inactive | inactive | inactive | inactive | inactive | 12.4% | –
CN(C)c1nc(N)c(C(=O)N=C(N)N)nc1Cl | inactive | inactive | inactive | inactive | inactive | inactive | 11% | –
CC1CN(S(=O)(=O)c2cccc3cnccc23)CCN1 (stereo unspecified) | inactive | inactive | inactive | inactive | inactive | inactive | 23.3% | –
NCC1OC(O[C@H]2[C@H](O)[C@@H](OC3C(O)C(N)CC(N)C3OC3OC(CO)C(O)C(O)C3N)O[C@@H]2CO)C(N)C(O)C1O (stereo partly specified) | inactive | inactive | inactive | inactive | inactive | inactive | 40.6% | –
CN1CCc2ccccc2Cc2[nH]c3ccccc3c2CC1 | inactive | inactive | inactive | inactive | inactive | inactive | -0.861% | –
CN1CC(=O)N/C1=N/C(=O)Nc1cccc(Cl)c1 | inactive | inactive | inactive | inactive | inactive | inactive | 11.6% and 35.9% | –
CCCCCCCCc1ccc(-c2ccc(C(=O)O)cc2)cc1 | inactive | inactive | inactive | inactive | inactive | inactive | 11.5% | –
O=C1O/C(=C/Br)CCC1c1cccc2ccccc12 (stereo unspecified) | inactive | inactive | inactive | inactive | inactive | inactive | 7.23% | –
O=C(O)CC1CC(c2ccccc2)=NO1 (stereo unspecified) | inactive | inactive | inactive | inactive | inactive | inactive | -4.91% | –
O=C(O)[C@@H]1C[C@H](C(=O)O)N1 | inactive | inactive | inactive | inactive | inactive | inactive | -2.93% | –
Cc1cc(NC2CCCCC2)nc(-n2nc(C)cc2C)n1 | inactive | inactive | inactive | inactive | inactive | inactive | – | 1.18 µM (active)
NC(=O)C1=CN(C2OC(COP(=O)(O)OP(=O)(O)OC[C@H]3O[C@@H](n4cnc5c(N)ncnc54)[C@H](OP(=O)(O)O)[C@@H]3O)C(O)C2O)C=CC1 (stereo partly specified) | inactive | inactive | inactive | inactive | inactive | inactive | -6.13% | –
CCN1/C(=C/C(C)=O)Sc2ccc(OC)cc21 | inactive | inactive | inactive | inactive | inactive | inactive | 22.2% | –
O=C(O)[C@@H]1C[C@@H](C(=O)O)N1 | inactive | inactive | inactive | inactive | inactive | inactive | 6.85% | –
O=C(O)CC[C@@H](C(=O)O)N1C(=O)c2ccccc2C1=O | inactive | inactive | inactive | inactive | inactive | inactive | -10.9% | –
NCCCCC(=O)O | inactive | inactive | inactive | inactive | inactive | inactive | 12.2% | –
CNC(=O)[C@H]1O[C@@H](n2cnc3c(NCc4ccc(N)cc4)ncnc32)[C@H](O)[C@@H]1O | inactive | inactive | inactive | inactive | inactive | inactive | 6.14% | –
Cc1nc2sccn2c(=O)c1CCN1CCC(=C(c2ccccc2)c2ccc(F)cc2)CC1 | inactive | inactive | inactive | inactive | inactive | inactive | 35.1% | –
COc1cc(OC)c(/C=C2/C(=O)Nc3ccccc32)c(OC)c1 | inactive | inactive | inactive | inactive | inactive | inactive | 33.5% | –
Cn1cc(C2=C(c3ccc(Cl)cc3Cl)C(=O)NC2=O)c2ccccc21 | inactive | inactive | inactive | inactive | inactive | inactive | 6.65% | –
Cc1ccccc1CNc1ncnc2c1ncn2C1OC(CO)C(O)C1O (stereo unspecified) | inactive | inactive | inactive | inactive | inactive | inactive | 21.1% | –
CSc1ccccc1N1CCN(CCCCCC(=O)NC2CCCc3ccccc32)CC1 (stereo unspecified) | inactive | inactive | inactive | inactive | inactive | inactive | 6.9% | –
O=C1C(SCCO)=C(SCCO)C(=O)c2ccccc21 | inactive | inactive | inactive | inactive | inactive | – | – | 1.41 µM (active)
COc1cccc(OC)c1OCCNCC1COc2ccccc2O1 (stereo unspecified) | inactive | inactive | inactive | inactive | inactive | inactive | 16.7% | –
